Rows were chosen to be rich in hits. Some 12% of all compounds tested hit in one or more screens of this group.
Sm TGR inh: inhibitors of Schistosoma mansoni thioredoxin glutathione reductase; Q962Y6; purified TGR, DTNB reduction, TNB absorbance 405 nm; Potency, µM (highest dose often 114 µM), inactives show at the highest dose activity change, negative = inhibition, hits mostly inhibitors; actives 3% (n = 360,000); AID 485364; further: on the % scale 0 is the no-effect control and ±100 the full control effect; nearly all actives have a fitted effect of over 60% in size
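First, TGR (20 nM dispensed) and NADPH were mixed with compound. Second, a 15 min room-temperature incubation followed. Third, further NADPH and then DTNB were added to start the reaction. Finally, TNB absorbance was monitored kinetically.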
Pf growth 96h: inhibits malaria parasite growth, 96 h; P. falciparum luciferase reporter growth, 96 h; Potency, µM (series often up to 28.7 µM), for inactives: at the top dose activity change, negative = inhibition, actives largely listed as inhibitors; actives 6.9% (n = 320,000); further: on the % scale 0 is the no-effect control and ±100 the full control effect
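Plates of compound plus infected erythrocytes (2% hematocrit, 0.05% parasitemia final) incubate 96 hours, 37 C, 5% CO2. Detection reagent added; reduced luminescence from the parasites' luciferase reporter flags inhibition.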
Pf growth 48h: inhibits P. falciparum growth in the first generation, 48 h; P. falciparum luciferase growth in erythrocytes, 48 h; Potency, µM (top dose mostly 28.7 µM), without a hit: top-dose activity change, negative = inhibition, usual class: inhibitors; actives 5.9% (n = 310,000); further: on the % scale 0 is the no-effect control and ±100 the full control effect
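Compounds are pin-transferred into medium, infected erythrocytes (2% hematocrit, 0.1% parasitemia final) are added, and plates sit one parasite generation at 37 C in 5% CO2. Detection reagent is then added and luminescence measured.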
AmpC inh no detg: blocks E. coli AmpC beta-lactamase in detergent-free assay. P00811. AmpC nitrocefin hydrolysis, absorbance 480 nm, 0.0001% Triton. Potency, µM (top dose mostly 57.1 µM), for the others: at the highest dose activity change, negative = inhibition, most hits filed as inhibitors. actives 0.52% (n = 330,000). AID 485341;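 further: plate controls were no compound for no effect and no enzyme for full effect; nearly all actives have a fitted effect of over 20% in size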
Target sequence (P00811 whole entry, looked up): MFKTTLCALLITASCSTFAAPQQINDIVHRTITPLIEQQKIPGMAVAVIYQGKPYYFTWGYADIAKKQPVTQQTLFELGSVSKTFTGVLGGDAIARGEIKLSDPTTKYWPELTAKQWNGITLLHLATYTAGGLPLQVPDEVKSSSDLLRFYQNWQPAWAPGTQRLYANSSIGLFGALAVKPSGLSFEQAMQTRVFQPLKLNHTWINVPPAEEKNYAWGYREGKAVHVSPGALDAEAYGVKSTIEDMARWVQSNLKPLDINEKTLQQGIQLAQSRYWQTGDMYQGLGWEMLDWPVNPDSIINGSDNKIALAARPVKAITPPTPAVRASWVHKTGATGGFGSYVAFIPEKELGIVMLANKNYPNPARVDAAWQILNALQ
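20 mM phosphate pH 7.0 + 0.01% (detergent screen) or 0.0001% Triton X-100; 5.3 nM AmpC reagent; cpd preinc 15 min RT; nitrocefin (800 uM stock) to start; A480 q20 s × 4 min; Activity was normalised to no-enzyme and no-compound control wells.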
SARS PLpro yeast: blocks SARS-CoV papain-like protease in a yeast assay | actives 0.19% (n = 330,000) | Potency, µM (titrated, usually from 32.9 µM), inactives show at the highest dose activity, positive = growth rescue, usual class: activators | S. cerevisiae expressing SARS-CoV PLpro, growth rescue | AID 485353; calls by dose curve; further: 0% is about no effect; nearly all actives have a fitted effect of over 55% in size
AmpC inh detg: blocks E. coli AmpC beta-lactamase in detergent assay; P00811; AmpC hydrolysis of nitrocefin, absorbance 480 nm, 0.01% Triton; Potency, µM (doses to about 114 µM), without a hit: top-dose activity change, negative = inhibition, most hits filed as inhibitors; actives 0.041% (n = 370,000); AID 485294;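 further: 0% = no-compound wells and -100% = no-enzyme wells; nearly all actives have a fitted effect of over 25% in size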
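AmpC (5.3 nM in the dispensed reagent) in 20 mM phosphate pH 7.0 with 0.01% (detergent screen) or 0.0001% Triton X-100 was preincubated with compounds for 15 min at room temperature. Nitrocefin was then added from an 800 uM solution, and hydrolysis was followed at 480 nm.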
* marks the source's active call; other numbers are inactive results; ? = inconclusive; · = no result given; [ ] = another dose, or the depositor's remark. Unless noted, the call rests on the fitted dose curve; in most records, active means well fitted curve in the direction sought with a large enough effect; inconclusive means small, poorly fitted or top-dose-only effect, or another doubt; inactive means no such curve, though single readings can be large; an effect the other way counts as inactive or inconclusive. Potency means the concentration at half of the fitted maximal effect.

SMILES	Sm TGR inh	Pf growth 96h	Pf growth 48h	AmpC inh no detg	SARS PLpro yeast	AmpC inh detg
Cc1ccc(CN2CC(C(=O)N3CC=C(c4ccccc4)CC3)CC2=O)cc1 (stereo not given)	-22%	?	-23%	143%	-1%	3%
COc1ccc(NC(=O)c2cc(S(=O)(=O)N3CCc4ccccc43)cn2C)cc1OC	3%	27%	8%	31%	-1%	-1%
CC(=O)NC(c1ccc(C)cc1)c1cc([N+](=O)[O-])c2cccnc2c1O (stereo not given)	4%	?	?	-17%	6%	5%
Cc1nn(C)c(C)c1S(=O)(=O)N(CC(=O)Nc1ccc(F)cc1F)c1ccc(C(C)C)cc1	-16%	·	·	·	·	-9%
COc1ccc(OCCN(C)Cc2c(O)ccc3ccccc23)cc1	1.1µM*	39%	4%	-36%	0%	0%
CCCCOc1cccc(C(=O)NC(=S)Nc2cccnc2)c1	-17%	52%	27%	-18%	?	?
O=C(NCCc1ccccc1)C(c1ccncc1)N(C(=O)c1csnn1)C1CC1 (stereo not given)	-20%	12µM*	-17%	-3%	13%	-3%
COc1ccc(NC(C)=O)cc1NC(=O)c1cccc(S(=O)(=O)N2CCc3ccccc32)c1	0%	?	13µM*	187%	-2%	5%
C=CCn1c(O)c(CN2CCCCC2)c(C)c(C#N)c1=O	13µM*	15%	-7%	-25%	2%	6%
Nc1nc(N2CCCCC2)nc(N(c2ccccc2)c2ccccc2)n1	-12%	22%	?	0.63µM*	4%	?
COc1cccc(N2C(=O)CC(N3CCN(c4ccc([N+](=O)[O-])cc4)CC3)C2=O)c1 (stereo not given)	?	7%	-8%	29%	-1%	?
COc1ccc([C@@]2(O)c3c(ccc(CC=C(C)C)c3O)NC(=O)[C@@H]2OC)cc1	-22%	-25%	?	66%	0%	9%
Cn1c(/C(C#N)=C/c2ccncc2)nc2ccccc21	·	7%	-4%	-13%	1%	-6%
CCOc1ccccc1N1CCN(C(=O)c2ccccc2SCC(=O)N2CCCC2)CC1	-4%	13µM*	?	122%	-1%	1%
CCOC(=O)C1=C(O)/C(=C\c2ccc(CNC(=O)C(=O)Nc3ccc(C)c(C)c3)o2)N=C1C	40µM*	-29%	·	-36%	18%	?
CCN(CC)CCCNC(=S)N(Cc1cccnc1)Cc1cc2cc(C)ccc2[nH]c1=O	-21%	5.9µM*	2.3µM*	69%	0%	4%
CC1CCN(S(=O)(=O)N2CCC(C(=O)NCc3ccccc3Cl)CC2)CC1	8%	·	·	·	·	-5%
CCn1c(SCC(=O)N2CCCC2)nnc1-c1ccc(S(=O)(=O)N2CCCCCC2)cc1	2%	?	9.3µM*	78%	1%	?
CCOc1cc(/C=C2/C(=O)NC(=O)N(c3ccc(CC)cc3)C2=O)ccc1OC(=O)c1cccs1	35µM*	7%	17%	-41%	-1%	-3%
Cc1cc2[nH]c(=O)c(=O)[nH]c2cc1S(=O)(=O)Nc1cccc(C(F)(F)F)c1	-10%	·	·	·	·	-3%
Nn1c(SCC(=O)NC(=O)Nc2ccc3c(c2)OCCO3)nnc1C1CC1	-7%	105%	80%	-14%	0%	-12%
CC1(C)CC(N2CCN(c3ccccc3)CC2)=CC(=[N+]2CCCC2)C1	-4%	6%	1.7µM*	-1%	-1%	?
CCOc1ccc(/C=C2\SC(=O)N(CCNC(=O)C3COc4ccccc4O3)C2=O)cc1OC (stereo not given)	35µM*	-99%	?	73%	0%	-11%
CC(=O)Nc1ccc(NC2CCCCC2NS(=O)(=O)c2ccccc2)cc1 (stereo not given)	-3%	8.3µM*	-5%	-7%	1%	1%
COC(=O)c1ccc2c(=O)n(Cc3ccco3)c(SCC(=O)Nc3cc(C)on3)nc2c1	-21%	-6%	4.7µM*	-3%[2.29 µM]	0%	-1%
SMILES	Sm TGR inh	Pf growth 96h	Pf growth 48h	AmpC inh no detg	SARS PLpro yeast	AmpC inh detg
O=C(Nc1cccc(Br)c1)c1ccc2c(c1)SC1=NS(=O)(=O)CCN12	-4%	12µM*	12µM*	-12%	-2%	3%
CSc1ccc(-c2ccco2)nn1	10µM*	0%	264%	-19%	-1%	5%
Cc1noc(Cn2c(=O)c3ccccc3n(CC(=O)Nc3ccc(F)cc3F)c2=O)n1	1%	·	·	·	·	16%
COc1ccccc1NC(=O)c1c(NCc2sccc2C)sc2c1CCCCC2	11µM*	·	·	·	·	-2%
CCN1C(=O)[C@@H]2[C@@H](c3ccc(SC4CCCCC4)c(OC)c3)N3CCCC[C@@]3(C(=O)OC)[C@@H]2C1=O	·	·	·	84%	-3%	·
COCCCNC(=O)c1sc2nc(C)c(C(=O)Nc3ccc(C)cc3C)c(-c3ccc(Cl)cc3)c2c1N	-5%	·	·	·	·	-5%
CCOC(=O)c1c(C)n(Cc2ccccc2)c2ccc(O)cc12	-16%	0%	-19%	-26%	0%	-4%
Cc1c(CN(C)Cc2cn(C)nc2-c2ccccc2F)[nH]c2ccccc12	-5%[57.1 µM]	3.7µM*	-9%	111%	1%	-9%
O=C(c1ccco1)N1CCN(C(=O)c2cc(-c3ccccn3)nc3ccc(Cl)cc23)CC1	7.9µM*	11%	?	108%	2%	3%
O=C(NC1CCCCC1)C1CCC(=O)N(C2CC2)C1 (stereo not given)	3%	-28%	-3%	-14%	5%	1%
O=C(CN1C(=O)C2CCCCN2c2ccc(C(=O)N3CCCC3)cc21)NCc1ccccc1F (stereo not given)	-11%	·	·	·	·	17%
COc1cc(CN2CCC(CO)(CCOc3ccccc3)CC2)cc(OC)c1OC	9%	9%	5.9µM*	49%	-2%	10%
Cc1ccc2nc(-c3cc(NC(=O)/C=C/c4ccccc4)ccc3Cl)oc2c1	-6%	·	·	·	·	-2%
CCC(Cc1ccccc1)NC(=O)CN1C(=O)COc2ccc(S(=O)(=O)N3CCCCCC3)cc21 (stereo not given)	-6%	·	·	·	·	-7%
Brc1ccc(C=Nc2ccc(Nc3ccccc3)cc2)s1	?	13µM*	?	-46%	-11%	-8%
CCCCS(=O)(=O)CC(O)CSc1nc(-c2ccc(C)cc2)cc(-c2ccccc2)c1C#N (stereo not given)	-1%	·	·	·	·	13%
CC(=O)OCC(=O)N1N=C(c2ccc3ccccc3c2)CC1c1ccccc1 (stereo not given)	-17%	44%	85%	108%	-6%	-4%
Cc1ccc(NS(=O)(=O)c2cc(NC(=O)c3ccc4c(c3)NC(=O)CS4)ccc2Cl)c(C)c1	4%	7.4µM*	-19%	-43%	0%	0%

High-throughput results from PubChem.
